Bioassay records from PubChem.
KB-V1 cytotox = qHTS assay for MDR1-selective chemotherapeutics: Primary screen using the drug-selected MDR subline cells KB-V1 | KB-V1 MDR cells viability, CellTiter-Glo, 72 h | Potency, µM (doses to about 46.1 µM), most hits filed as cytotoxic | actives 3.4% (n = 400,000); further: potency means the concentration at half of the fitted maximal effect; on the % scale 0 is the no-effect control and ±100 the full control effect; nearly all actives have a fitted effect of over 60% in size
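KB-V1 MDR subline cells in DMEM (phenol-red free, 10% FBS) exposed to compounds in qHTS concentration series for 72 h at 37 degrees C. Viability read by CellTiter-Glo luminescence; concentration-effect curves fitted after normalization and correction.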
IL1B secr inh = qHTS for Inhibitors of Inflammasome Signaling: IL-1-beta AlphaLISA Primary Screen | THP-1 LPS/ATP IL-1B secretion, AlphaLISA, 16 h; hits give low values | activity change, % at 57.5 µM | actives 4.7% (n = 360,000) | AID 743279, 2014; in the data active means activity change below about -50%; inconclusive means mostly about -30% to -49%; further: on the % scale 0 is the no-effect control and ±100 the full control effect
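THP-1 cells pretreated 1 hr with compounds (up to 57.5 uM final), then stimulated with LPS (250 ng/mL final) plus ATP (1.25 mM final); secreted IL-1B measured by AlphaLISA after 16 hr, decreased signal indicating inhibition.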
KB-3-1 cytotox = qHTS assay for MDR1-selective chemotherapeutics: Primary screen using the parental adenocarcinoma cell KB-3-1; actives 1.4% (n = 400,000); KB-3-1 viability, CellTiter-Glo ATP luminescence, 72 h; Potency, µM (doses to about 46.1 µM), most hits filed as cytotoxic; further: potency means the concentration at half of the fitted maximal effect; on the % scale 0 is the no-effect control and ±100 the full control effect; nearly all actives have a fitted effect of over 60% in size
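KB-3-1 cells, DMEM (no phenol red) + 10% FBS; compound by pin transfer, 72 h, 37 °C. Readout: CellTiter-Glo luminescence after 10 min. Data normalized, curve-fitted.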
MCF10A rerep = A quantitative high throughput screen for small molecules that induce DNA re-replication in MCF 10a normal breast cells; MCF 10A DNA re-replication, Hoechst nuclear intensity, 48 h; Potency, µM (series often up to 46.1 µM), without a hit: at the top dose activity, positive = re-replication, hits mostly activators; actives 2.9% (n = 350,000); AID 624296, 2012; further: potency means the concentration at half of the fitted maximal effect; % of control where 0% means no effect; nearly all actives have a fitted effect of over 50% in size
SW480 rerep = A quantitative high throughput screen for small molecules that induce DNA re-replication in SW480 colon adenocarcinoma cells | Potency, µM (highest dose often 46.1 µM), inactives show top-dose re-replication activation, usual class: activators | SW480 DNA re-replication, Hoechst DNA content imaging, 48 h | actives 1.8% (n = 340,000) | AID 624297, 2012; further: potency means the concentration at half of the fitted maximal effect; % of control where 0% means no effect; nearly all actives have a fitted effect of over 55% in size
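Treated cells incubate 48 hr (37 C, 5% CO2), are stained 40 min with Hoechst, and nuclear fluorescence is enumerated; a rise in nuclei with high DNA signal marks re-replication.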
Active calls of the source: *; i = inactive; ? = inconclusive; . = no result given; [ ] = remark or other dose. A selection: hits, their analogues and other compounds. The true share with any hit is near 9.9%. Unless noted, the call rests on the fitted dose curve; in most records, active means well fitted curve in the direction sought with a large enough effect; inconclusive means small, poorly fitted or top-dose-only effect, or another doubt; inactive means no such curve, though single readings can be large; an effect the other way counts as inactive or inconclusive.

SMILES	KB-V1 cytotox	IL1B secr inh	KB-3-1 cytotox	MCF10A rerep	SW480 rerep
CCN(CC)CCNC(=O)c1cc2c(=O)n(C)c3ccccc3c2s1	?	?	i	23.1µM*	?
COc1cc(NC(=O)CNS(=O)(=O)c2cccs2)cc(OC)c1OC	?	.	i	.	.
COc1ccc2c(c1)[C@@H]1[C@H](CO2)[C@H](c2ccccc2)[C@]2(C)C(=O)Nc3ccc(C)cc3C(=O)N12	?	-2.0	?	1.3%	11.0%
NC(=O)c1nsc(C(=O)N(CC(=O)NC2CCCCC2)c2ccc(Cl)cc2)c1N	i	2.9	i	?	-2.2%
c1ccc(COc2cccc(CNCc3cccs3)c2)cc1	i	-19.0	i	13.7%	-61.8%
O=C(NCC(c1cccs1)N1CCOCC1)c1cc(=O)[nH]c2ccccc12 (centres undefined)	i	-0.6	i	-30.8%	-354.6%
CCC(=O)N(Cc1ccc(S(N)(=O)=O)cc1)C1CC(=O)N(c2ccccc2)C1=O (centres undefined)	i	4.2	i	17.7%	1.8%
Cc1ccsc1CN(C)Cc1nc(C2CC2)no1	i	19.0	i	2.0%	-0.5%
Cc1cccc(NC(=O)Nc2cccc(C#N)c2)n1	?	.	?	?	-0.1%
Cc1nn(C)c(Oc2cccc(Cl)c2)c1C#N	i	-9.9	i	-2.4%	0.9%
CC(C)CN(CC(C)C)C(=O)C12CCC(C)(C(=O)C1)C2(C)C (centres undefined)	i	9.5	i	6.1%	-0.8%
COc1ccc(-c2nc(C#N)c(N3CCCCCC3)o2)cc1OC	8.2µM*	-29.9	i	?	4.3%
CCn1nnnc1NCc1ccc(N2CCCC2)cc1	?	1.3	i	0.8%	-0.7%
COC(=O)c1[nH]c2ccccc2c1NC(=O)CN1CCCCCC1	i	15.4	i	-2.7%	-1.9%
Clc1ccc(Nc2c3c(nc4ncnn24)CCC3)cc1	7.31µM*	0.0	i	-2.5%	-25.7%
Cc1cccc(-c2nc(NCCCN(C)C)c3ccccc3n2)c1	i	-85.8*	i	-0.4%	0.0%
COc1cc(C(=O)N2C(=O)CCC2=O)cc(OC)c1OC	i	40.5	i	4.4%	-5.4%[9.22 µM]
O=C(CNc1ccc2c(c1)OCO2)N/N=C\c1cn(Cc2ccc(F)cc2)c2ccccc12	.	.	.	20.6µM*	-1.5%
Cc1ccc(Nc2nc(N)c([N+](=O)[O-])c(NCc3ccco3)n2)cc1C	11.6µM*	-71.4*	23.1µM*	?	18.0%
Cc1ccc(C2C3=C(CC(C)(C)CC3=O)NC3=C2C(=O)c2ccccc23)cc1 (centres undefined)	i	-57.3*	?	3.5%	-4.1%
Cc1cccc(C(=O)Nc2cccc(C(=O)N/N=C/c3ccc4c(c3)OCO4)c2)c1	i	17.3	13µM*	13µM*	23.1µM*
Cc1ccc(N2C(=O)CSC23C(=O)N(CC(=O)Nc2ccc(C)cc2C)c2ccccc23)cc1 (centres undefined)	?	.	i	.	.
N#Cc1c(-c2ccccc2)cc2nc3ccccc3n2c1N	i	-4.7	i	11.6µM*	4.8%
Cc1ccc(-c2cc(C(=O)NCCCN3CCCC3)c3ccccc3n2)cc1C	i	-73.1*	?	18.9%	0.1%
CCCCOc1ccc(S(=O)(=O)NNC(=O)C2Cc3c(ccc4ccccc34)O2)cc1 (centres undefined)	i	-1.8	i	20.6µM*	?
SMILES	KB-V1 cytotox	IL1B secr inh	KB-3-1 cytotox	MCF10A rerep	SW480 rerep
CCc1nnc(NC(=O)c2sc3nc4c(cc3c2N)CCCCCC4)s1	i	-72.0*	i	18.4µM*	?
Cn1c(SCc2c(F)cccc2Cl)nc2ccccc2c1=O	i	-0.2	i	-8.1%	-5.7%
CC(C)Cc1nnc(NC(=O)CCC(=O)NCCc2ccc(Cl)cc2)s1	?	-0.7	i	-7.5%	-5.1%
O=S(=O)(c1ccc(-c2csc(=Nc3ccccc3)n2CCCN2CCOCC2)cc1)N1CCOCC1	i	-61.4*	i	0.1%	-8.2%
COCCOC(=O)C1=C(C)NC(C)=C(C(=O)OC/C=C/c2ccccc2)C1c1cccc([N+](=O)[O-])c1 (centres undefined)	.	.	.	-1.7%	29.9µM*
Cc1cccc(Sc2c(C=O)c3ccccc3n2C)c1	i	-14.3	i	?	5.1%
CC1CC(C)CN(CCCNC(=O)CN2C(=O)CSc3ccc(S(=O)(=O)N4CCCCC4)cc32)C1 (centres undefined)	?	-60.0*	i	1.4%	-1.1%
CC(OC(=O)C1CC(=O)N(Cc2ccco2)C1)C(=O)Nc1cccc(C#N)c1 (centres undefined)	i	9.5	i	-2.2%	5.8µM*
O=C(NCc1ccccc1)/C(=C\c1cccc([N+](=O)[O-])c1)NC(=O)c1ccco1	i	14.8	i	.	.
CCOC(=O)N1CCN(C(=O)CSCC(=O)Nc2nc(-c3ccc(-c4ccccc4)cc3)cs2)CC1	i	27.1	?	13.0%	2.4%
COCCN1C=C(C(=O)OC)C(c2ccc3c(c2)OCO3)C(C(=O)OC)=C1	?	21.1	i	-21.5%	0.1%
O=C(O)/C=C/C(=O)OC1CC2CCC1C2 (centres undefined)	i	-6.2	i	9.2%	?
Cc1ccc(S(=O)(=O)/N=C(/Sc2ccccc2C(=O)O)c2ccccc2)cc1	i	25.2	?	4.7%	3.1%
CCOC(=O)c1[nH]c2ccc(OC)cc2c1NC(=S)N1CCN(c2ccccc2OC)CC1	?	-2.6	8.2µM*	?	?
COc1ccc(OC)c(CNS(=O)(=O)c2ccc3[nH]c4c(c3c2)CCCCC4)c1	20.6µM*	.	?	.	.
Clc1ccc2nc(-c3ccc(Cl)nc3)[nH]c2c1	?	-68.2*	i	?	13µM*
COc1ccc(-c2nc(N)ncc2Oc2ccccc2Br)c(O)c1	i	-9.1	i	?	18.5%
CC(C)(C)C1CCC(=O)N(CCOc2ccccc2)CC1 (centres undefined)	?	-0.8	i	5.2%	-0.4%
COc1cccc(C(=O)NCCS(=O)(=O)N2CCCCCC2)c1	11.6µM*	3.0	i	0.6%	2.0%
COc1ccc(N2CCc3c(C)nc4c(OC)cc(OC)cc4c32)cc1	?	.	i	?	14.2%
COc1ccc(Nc2nc3ccc(OC)cc3s2)cc1	?	?	i	?	-2.3%
CN(NS(=O)(=O)c1ccccc1)C(=O)c1ccccc1	?	-0.9	?	-9.5%	-5.2%
